Among all 4,800 compounds or so, about 410 (8.5%) showed an effect of 50% or more. The entries come from a sample that favours strong results as a whole.
tested on: Plasmodium falciparum; experiment: Confirmatory screen in NF54 pLDH assay, in single point, at 2uM, 72h; format: functional, Erythrocyte; conditions: timepoint 72 hour

| Structure (SMILES) | % Inhibition |
| --- | --- |
| CCC1CCCC(NS(=O)(=O)CCC(C)(C)C)C1 (stereo not drawn) | -12% |
| COc1ccccc1C(=O)N1CCC([C@H](NC(=O)c2ccc3c(c2)OCO3)C(=O)NC(C)C)CC1 | 10% |
| COc1ccc(-c2nn(-c3ccccc3)c(O)c2C(c2ccc(C(=O)O)cc2)c2c(-c3ccc(OC)cc3)nn(-c3ccccc3)c2O)cc1 | 4% |
| CCOc1ccc(Nc2c3ccccc3nc3ccccc23)cc1 | 96% |
| COc1cc(C(=O)NC(C)(C)c2c(C)noc2C)on1 | 7% |
| CC1=NN(c2ncc(C(F)(F)F)cc2Cl)C(=O)c2ccccc2O1 | 6% |
| COc1cc(N)c(NC(C)=O)cc1Cl | 7% |
| CCOc1ccc(CN2CC[C@H](Nc3ncccn3)[C@@H](O)C2)cc1Cl | -18% |
| Cc1ccc(C)c(-c2nc(Cn3c(=O)c4c(C)cc(C)nc4n(C)c3=O)c(C)o2)c1 | 3% |
| Brc1cccc2c1OCC[C@@H]2Nc1ncnc2nc[nH]c12 | 4% |
| CCCOc1cc(=O)c(C(=O)N2CCCC2)nn1-c1ccc(C)cc1 | 0% |
| COC(=O)c1cc(NC(=O)N2CCO[C@H](C(=O)OC)C2)c(F)cc1F | 6% |
| O=C(NCCCn1ncc2c(Cl)cccc21)C1CCC1 | 8% |
| CC(C1Cc2ccccc2O1)N(C)Cc1nccn1S(=O)(=O)N(C)C (stereo not drawn) | -8% |
| O=C(Cc1ccc(C(=O)Nc2nc(-c3ccccc3)cs2)cc1)c1ccccc1 | 12% |
| COc1ccc(-c2c(-c3cccc(OC)c3)[nH]c3c2c(=O)[nH]c(=O)n3C)cc1 | 97% |
| CN1CCC[C@H](c2nnc3sc(-c4ccc(OCc5ccccc5)cc4)nn23)C1 | 8% |
| Cc1nc([C@@H](NC(=O)c2cc(Cl)cn2C)c2cnn(C)c2)no1 | -10% |
| Brc1cc(Br)c2nc(-c3cnccn3)ccc2c1 | 14% |
| Fc1cccc(F)c1-n1c(CN2CCCCC2)csc1=S | -5% |
| CC1CCC(N2CC(C(=O)N(C3CC3)C(C)C(C)C)CC2=O)CC1 (stereo not drawn) | 1% |

| Structure (SMILES) | % Inhibition |
| --- | --- |
| Cc1ccc(C(=O)N[C@@H](C)CCc2ccccc2)cc1S(=O)(=O)N1CCN(C)CC1 | -22% |
| COc1cc(NC(=O)N2CC(c3noc(-c4ccccc4)n3)C2)cc(OC)c1OC | 3% |
| COc1ccc(NC(=O)c2nc(Nc3ccccc3)c3ccccc3n2)cc1 | 7% |
| COc1ccc2cccc(NC(=O)c3cc(-c4cc(OC)c(OC)c(OC)c4)n[nH]3)c2n1 | 51% |
| CN(C)c1ccc(C(=O)N2CC[C@H]3NC(=O)N(Cc4ccccc4)C(=O)[C@H]32)cc1 | -5% |
| COc1ccnc(CN2CC[C@](C)(O)[C@H](O)C2)c1 | 6% |
| Cc1nn(-c2ncc(C(F)(F)F)cc2Cl)c(=O)n1-c1ccc(OCc2ccccc2)cc1 | -12% |
| Cc1nnc(N2CC[C@H](c3nnc[nH]3)C2)s1 | 4% |
| CCOc1ccc(C2c3[nH]c4ccccc4c3C[C@H]3C(=O)N(C4CCN(Cc5ccccc5)CC4)CC(=O)N23)cc1OC (stereo partly drawn) | 79% |
| CCOc1ccc2ccccc2c1C(=O)Nc1cc(C)nn1-c1nc2c(c(=O)[nH]1)CCC2 | 91% |
| Cc1noc([C@H]2CCCN(C(=O)c3cc4c(s3)CCC4)C2)n1 | -5% |
| Cc1c(C)n(CC(O)CNC(C)c2ccccc2)c2c(Cl)cccc12 (stereo not drawn) | 73% |
| Cn1ccc(NC(=O)c2cccc3ccccc23)n1 | 4% |
| Cc1cc(NC(=O)c2ccccn2)n(-c2nc3ccccc3o2)n1 | 93% |
| O=C(NC[C@H]1CCS(=O)(=O)C1)c1ccc2[nH]c3c(c2c1)CCCC3 | -6% |
| COc1ccc(-c2cc3c(N4CCN(Cc5ccc6c(c5)OCO6)CC4)nccn3n2)cc1OC | -2% |
| Cc1onc(N)c1S(=O)(=O)Nc1ccncc1 | -2% |
| CCC[C@H](C)c1nc(N2CCN(C(=O)Cc3ccc(OC)cc3)CC2)c2cnn(-c3ccccc3)c2n1 | 9% |
| COc1ccc(C(=O)N2c3ncnn3C(c3ccccc3)CC2c2ccc(C)cc2)cc1OC (stereo not drawn) | 98% |
| Cc1c(Br)c(C)n(NC(=O)c2cnn(Cc3ccccc3)c2)c(=O)c1C#N | -15% |
| N#CC(c1ccc(Cl)cc1)N1N=C(c2ccccc2)CC1c1ccccc1 (stereo not drawn) | 10% |

| Structure (SMILES) | % Inhibition |
| --- | --- |
| CCN(CC)c1ccc(NS(=O)(=O)c2cc(S(=O)(=O)c3ccc(Cl)c(S(=O)(=O)Nc4ccc(N(CC)CC)cc4)c3)ccc2Cl)cc1 | 5% |
| N[C@H]1C[C@@H](c2cc(N3CCN(C4CCCCC4)CC3)nc(N3CCCC3)n2)C1 | 50% |
| O=C(c1ccccc1)C1C(c2ccccc2)N1C(=O)c1ccc(Cl)cc1Cl (stereo not drawn) | 6% |
| CCCOc1ccc(Nc2cc(C)nc3ccc(Cl)cc23)cc1 | 63% |
| CC(=O)c1ccc(NC(=O)Cn2c(-c3ccccc3)nc(C)cc2=O)cc1 | 10% |
| CCn1cc(S(=O)(=O)N(C)Cc2nn(CC)cc2Cl)cn1 | 8% |
| COc1ccc(S(=O)(=O)N2CC[C@@H]3[C@@H](COCCN3Cc3ccccc3)C2)cc1 | 0% |
| C[C@H](NC(=O)c1cc(-c2ccc(F)cc2)ns1)c1ccccn1 | 9% |
| CC[C@@H](Cc1ccccc1Br)C(=O)NCCC(N)=O | -6% |
| Cc1ccc(-n2c(=O)c3sccc3n(CC(=O)NCc3ccc(F)cc3F)c2=O)cc1C | -20% |
| Cn1cc(-c2csc(NC(=O)c3ccc4[nH]cnc4c3)n2)cn1 | 7% |
| Cc1ccc(NC(=N)NC2=N[C@@H](CC(=O)Nc3cccc(C(F)(F)F)c3)C(=O)N2)cc1 | -10% |
| CC(C)COc1ccc(/C(N)=N/O)cc1 | -20% |
| CC(O)CC(C)(C)CNC1CCCc2occc21 (stereo not drawn) | -9% |
| CC(C)c1cc(CN(Cc2cc(C(C)C)c(O)c(C(C)C)c2)C2CCCCC2)cc(C(C)C)c1O | 98% |
| Oc1ccc2ncccc2c1[C@@H](Nc1ccccn1)c1cccc(Br)c1 | 77% |
| Cc1cccc(NC(=O)c2cc(C)nc3c2c(C)nn3-c2ccc(F)cc2)c1 | 0% |
| Cc1cccc(C)c1OCC(C)NC(=O)N1CCCC(CS(C)(=O)=O)C1 (stereo not drawn) | -20% |
| CCNC(=O)C(=O)NCc1ccc(OC)cc1 | -20% |
| COc1ccc(CN2CC(C)OC3(CCOC3)C2)cc1Cl (stereo not drawn) | 6% |
| CCC(CC)C(=O)Nc1cc(C2CC2)nn1-c1nc(-c2ccccc2)cc(=O)[nH]1 | 45% |
